TWEAK-Fn14 inh: blocks TWEAK-Fn14 interaction in a reporter cell assay; TWEAK-stimulated Fn14 reporter cells, luciferase luminescence, 8 h; inhibition, % at 10 µM; hit rate 2% among 360,000; in the data active = inhibition above about 50%
LGR2 inh: blocks bursicon-induced cAMP signaling via Drosophila LGR2; inhibition, % at 9.99 µM; AID 720647; HEK293 LGR2, CRE-luciferase, bursicon-stimulated, 4 h; hit rate 0.35% among 380,000;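 active = drop in luminescence signal, shown as inhibition above about 50% in the replicate tests, limit read from the data, passing the limit was not always enough; inconclusive = probably only some replicates passing the limit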;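 note: agonist challenge used bursicon conditioned medium at about half maximal strength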
EWS-Fli inh: EWS/Fli transcriptional activity inhibition. A673 NR0B1-luciferase reporter, viability-normalised. inhibition, % at 12.6 µM. hit rate 0.67% among 350,000. AID 651661;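 active = mean inhibition of at least 50% after viability correction, with every replicate also passing that limit; inconclusive = mean reaches 50% but only one of two replicates passes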;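 note: firefly luciferase signal divided by Alamar Blue viability fluorescence both relative to DMSO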
EBV LMP1 NFkB: reduces LMP1-driven NF-kappaB luciferase signal; LMP1-induced NF-kappaB luciferase reporter cells, luminescence; hit rate 0.69% among 350,000; inhibition, % at 12.5 µM; in the data active = inhibition above about 41%; inconclusive = no clear call, values can overlap the other calls;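 note: 0% = neutral control wells and 100% = reference inhibitor control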
TROY NFkB inh: inhibitors of TROY-dependent NF-kB signaling | Q293 LMP1-TROYcd NF-kB luciferase reporter, 4 h | inhibition, % at 10 µM | hit rate 0.98% among 360,000 | AID 1347056;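 active = compounds whose plate-normalised and pattern-corrected inhibition of the luciferase reporter signal at the single screening dose is 50% or more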
The depositor's hits bear a star; ? = inconclusive; . = not tested or not shown. Sampled rows, rich in hits. Any-hit rate of the full collection: about 2.6%.

SMILES	TWEAK-Fn14 inh	LGR2 inh	EWS-Fli inh	EBV LMP1 NFkB	TROY NFkB inh
CC(C)(C)C(=O)Nc1ccc(/C=C/C(=O)c2ccco2)cc1	54*	17	2	1	72*
CC(=NNC(=S)Nc1ccc(C)cc1)c1ccccn1	-43	-32	-18	62*	-34
CCC(=O)N1N=C(c2ccc(Cl)cc2)CC1c1ccco1 (configuration not stated)	-13	-13	7	6	0
O=C(NC1CCCCCCC1)c1cc(COc2ccc3ncccc3c2)on1	52*	.	17	49*	31
Cc1nn(Cc2c(Cl)cccc2Cl)c(C)c1NC(=O)c1cn(-c2ccccc2)nc1-c1ccccc1	70*	.	.	-87	27
CCOc1cccc(/C=C(/C#N)c2nc3ccccc3[nH]2)c1OCC(=O)O	61*	-13	0	1	58*
COc1ccccc1C#Cc1ccc([C@H]2[C@@H](C#N)N(C(=O)C3CCCCC3)[C@H]2CO)cc1	.	.	63*	.	.
Cc1c(CCC(=O)NCC(=O)NCC(=O)O)c(=O)oc2cc3oc4c(c3cc12)CCCC4	9	-10	9	3	-10
CCCCc1ccc(NC(=O)CSc2nc(=O)n(CCN(C)C)c3c2CCC3)cc1	15	6	9	-4	10
CC(C)NC(=O)N(C)C[C@@H]1OCCCC[C@H](C)Oc2ccc(NS(=O)(=O)c3ccc(Cl)cc3)cc2C(=O)N([C@@H](C)CO)C[C@H]1C	.	-10	-12	.	.
CS(=O)(=O)N(CC(=O)N1CCN(c2cccc(Cl)c2)CC1)C1CCCCC1	67*	.	.	-1	18
C[C@H](CO)N1C[C@H](C)[C@H](CN(C)C(=O)Nc2ccc(F)cc2)OCCCC[C@H](C)Oc2ccc(NS(=O)(=O)c3ccccc3)cc2C1=O	.	-11	-4	.	.
COCCn1c(C)cc(C(=O)COC(=O)c2ccc(-n3nc(C)cc3C)cc2)c1C	10	.	.	7	25
CC1Cc2ccccc2N1C(=O)COC(=O)c1ccccc1NCCO (configuration not stated)	57*	5	-5	-19	25
COc1ccc(C(=O)Nc2nnc(SCC(=O)NCc3ccco3)s2)c(OC)c1	75*	?	.	23	43
CO[C@H]1CN(C)C(=O)c2cc(NC(=O)C3CCC3)ccc2OC[C@@H](C)N(Cc2ccncc2)C[C@H]1C	.	9	0	.	.
Cc1cccc(CS(=O)(=O)c2ncc(Cl)c(C(=O)Nc3c(C)cccc3C)n2)c1	90*	17	.	11	67*
COc1cc(C(=O)NC2CCN(C)CC2)ccc1Nc1ncc2c(n1)N(CCc1ccccc1)CCC(=O)N2C	0	3	54*	4	-14
CN1CCS/C1=C\C=C1/SC(=S)N(CC(=O)O)C1=O	14	1	-10	5	-8
S=C1SCN(Cc2ccccc2)CN1Cc1ccccc1	0	14	17	33	2
O=C(C[C@H]1CC[C@@H]2[C@H](COC[C@@H](O)CN2Cc2cc(F)ccc2F)O1)NCc1ccc(Oc2ccccc2)cc1	.	-5	.	.	.
COc1ccc(/C(N)=N/OC(=O)CN(C)S(=O)(=O)c2ccc(C)cc2)cc1	68*	9	9	-12	17
CCOC(=O)c1sc(NC(=O)c2cccc(S(=O)(=O)N3CCc4ccccc43)c2)c(C#N)c1C	48	38	20	37	53*
O=C(NCCc1ccccc1F)c1ccc2c(c1)OCCO2	108*	102*	90*	85*	86*
O=C(c1ccc2c(=O)n(CCc3ccccc3)c(=O)[nH]c2c1)N1CCN(c2ccc(F)cc2)CC1	74*	0	35	21	58*
SMILES	TWEAK-Fn14 inh	LGR2 inh	EWS-Fli inh	EBV LMP1 NFkB	TROY NFkB inh
CC[C@@H](C)C(C(=O)N1CCN(C(=O)OC(C)(C)C)CC1)n1cc(-c2cn([C@@H](C)C(=O)N3CCN(C(=O)OC(C)(C)C)CC3)nn2)nn1 (some centres not stated)	-22	.	0	1	55*
N#C/C(=C\c1cccn1-c1ccccc1)C(=O)NC1CCCCC1	28	.	62*	-2	8
COc1ccc(NC(=O)Nc2ccc3c(c2)CC(=O)N([C@@H](C)CO)C[C@@H](C)[C@H](CN(C)S(=O)(=O)c2ccc(C)cc2)O3)cc1	.	-2	-6	.	.
N#CCc1nc(-c2cc3ccccc3oc2=O)cs1	-20	.	-33	1	-43
CC(=O)N1CCc2cc(S(=O)(=O)C(C)CC(=O)NCc3ccco3)ccc21 (configuration not stated)	1	56*	6	4	-14
CCOC(=O)c1c(CSC(=N)N)n(C)c2cc(Br)c(OC(C)=O)cc12	-6	-92	-6	-46	19
COc1cc(CNn2cnnc2)ccc1OCC(=O)NC1CCCCC1	12	.	.	-5	-22
COc1ccc(C(=O)c2sc(Nc3ccccc3)nc2N)cc1OC	54*	19	14	8	30
Cc1c[n+](CC(=O)c2ccccc2)cs1	90*	-5	1	-9	5
COc1ccc(S(=O)(=O)N[C@H]2C=C[C@@H](CC(=O)N3CCN(c4ccccc4)CC3)O[C@@H]2CO)cc1	.	21	3	.	.
C=CCc1cccc(/C=N/NC(=O)CNc2ccccc2OC)c1O	13	4	10	16	30
CC(=O)N(C)C[C@H]1Oc2ncc(C#CCC3CCCC3)cc2C(=O)N([C@@H](C)CO)C[C@@H]1C	.	18	-7	.	.
COc1ccc(N=C2C(=Nc3ccc(OC)cc3)N(c3ccc(OC)cc3)C(=S)N2C(=O)c2ccc(OC)cc2)cc1	-41	.	.	-13	-25
C/C(=N\NS(=O)(=O)c1ccc([N+](=O)[O-])cc1)c1cccs1	-1	3	-6	58*	-2
CCCNC(=O)Cn1cnc2sc(C(=O)N3CCN(Cc4ccc5c(c4)OCO5)CC3)c(C)c2c1=O	-20	12	1	20	15
Cc1ccccc1C(=O)Nc1c(C(=O)N2CCCC2)cnn1-c1ccccc1	10	12	-7	3	-8
CS(=O)(=O)c1ccc(C(=O)OCc2nnc(-c3ccc(Cl)cc3)o2)cc1[N+](=O)[O-]	64*	.	.	-10	66*
C[C@@H]1CN([C@@H](C)CO)C(=O)c2cc(C#CC3CC3)cnc2O[C@H]1CN(C)S(C)(=O)=O	.	8	-4	.	.
COC(=O)Cn1c2nc3ccccc3nc2c2cccc(C)c21	21	16	-10	.	2
CNC(=O)C[C@H]1CC[C@@H]2[C@H](COc3ccc(NC(=O)NC(C)C)cc3C(=O)N2C)O1	.	1	-3	.	.
C=CCn1c(C)c(C(C)=O)c(N2CCN(C(c3ccccc3)c3ccccc3)CC2)nc1=S	13	-15	15	55*	2
C/C=C(/C)C(=O)O[C@@H]1c2c(ccc3ccc(=O)oc23)O[C@@H]1C(C)(C)OC(=O)/C(C)=C\C	-4	58*	9	-5	-5
CSc1ccc(/C=C/C(=O)Nc2ccccc2)cc1	72*	77*	5	0	42
C[C@@H]1CCCCO[C@@H](CN(C)C(=O)c2ccncc2)[C@@H](C)CN([C@H](C)CO)C(=O)c2cc(NS(=O)(=O)c3ccccc3)ccc2O1	.	14	-19	.	.
Cc1cc(S(=O)(=O)c2ccc([N+](=O)[O-])cn2)ccc1Br	60*	?	36	74*	72*
Cc1cc(C(=O)COC(=O)c2ccc(Cl)c(S(N)(=O)=O)c2)c(C)n1CC1CCCO1 (configuration not stated)	64*	24	-28	-13	72*
CN1c2ccc(C3=CCCCC3)cc2[C@H]2[C@H](CCN2S(=O)(=O)c2ccccc2F)[C@@H]1CO	.	5	12	.	.
Cc1ccc(N=Nc2ccc3ccccc3c2O)cc1	95*	30	55*	4	78*
O=Cc1ccc(-c2cccs2)s1	-18	?	9	76*	4

Bioassay records: PubChem BioAssay, several laboratories
